Experimental data reported in PubChem BioAssay.

Tests used:
[1] = test system: Botulinum neurotoxin type F light chain protease (Clostridium botulinum); test: Clostridium botulinum type F light chain protease inhibitors, microsphere substrate cleavage, validation (AID 588459); details: multiplex microsphere protease substrate cleavage assay, flow cytometry; at 10 µM; stronger effect = higher value
[2] = target: Botulinum neurotoxin type A (Clostridium botulinum) (UniProt P0DPI0); test: BoNT/A light chain protease inhibitors, biochemical, multiplex microsphere flow cytometry, validation set (AID 588460); details: at 10 µM, stronger effect = higher value
[3] = target: Lethal factor (Bacillus anthracis) (UniProt P15917); test: Bacillus anthracis lethal factor inhibition, microsphere flow cytometry protease assay, validation at 10 µM (AID 588461); details: multiplex microsphere protease cleavage assay, stronger effect = higher value

Measured: inhibition

Sequence of Lethal factor (Bacillus anthracis) (P15917 whole entry, looked up): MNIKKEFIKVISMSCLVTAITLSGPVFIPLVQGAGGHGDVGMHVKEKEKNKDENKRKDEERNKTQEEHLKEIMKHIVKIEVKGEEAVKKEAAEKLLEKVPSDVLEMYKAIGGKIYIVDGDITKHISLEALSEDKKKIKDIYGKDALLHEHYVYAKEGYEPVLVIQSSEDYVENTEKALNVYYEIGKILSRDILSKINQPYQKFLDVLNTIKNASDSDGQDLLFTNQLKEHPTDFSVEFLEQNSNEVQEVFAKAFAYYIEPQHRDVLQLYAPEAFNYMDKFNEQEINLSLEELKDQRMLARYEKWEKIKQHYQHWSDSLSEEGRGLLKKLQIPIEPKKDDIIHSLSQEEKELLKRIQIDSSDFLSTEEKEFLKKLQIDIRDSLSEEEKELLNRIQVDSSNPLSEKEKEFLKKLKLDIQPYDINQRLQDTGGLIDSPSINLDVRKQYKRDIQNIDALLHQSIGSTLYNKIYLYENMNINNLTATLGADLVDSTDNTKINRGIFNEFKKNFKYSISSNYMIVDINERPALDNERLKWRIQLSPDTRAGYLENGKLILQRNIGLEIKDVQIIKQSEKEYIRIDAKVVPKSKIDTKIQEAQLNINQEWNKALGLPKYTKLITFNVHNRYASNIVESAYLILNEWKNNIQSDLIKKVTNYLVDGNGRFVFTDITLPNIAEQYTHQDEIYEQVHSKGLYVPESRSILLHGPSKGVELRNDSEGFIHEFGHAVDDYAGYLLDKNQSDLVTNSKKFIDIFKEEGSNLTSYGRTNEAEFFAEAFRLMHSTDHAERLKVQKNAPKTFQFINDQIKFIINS
Sequence of Botulinum neurotoxin type A (Clostridium botulinum) (P0DPI0 whole entry, looked up): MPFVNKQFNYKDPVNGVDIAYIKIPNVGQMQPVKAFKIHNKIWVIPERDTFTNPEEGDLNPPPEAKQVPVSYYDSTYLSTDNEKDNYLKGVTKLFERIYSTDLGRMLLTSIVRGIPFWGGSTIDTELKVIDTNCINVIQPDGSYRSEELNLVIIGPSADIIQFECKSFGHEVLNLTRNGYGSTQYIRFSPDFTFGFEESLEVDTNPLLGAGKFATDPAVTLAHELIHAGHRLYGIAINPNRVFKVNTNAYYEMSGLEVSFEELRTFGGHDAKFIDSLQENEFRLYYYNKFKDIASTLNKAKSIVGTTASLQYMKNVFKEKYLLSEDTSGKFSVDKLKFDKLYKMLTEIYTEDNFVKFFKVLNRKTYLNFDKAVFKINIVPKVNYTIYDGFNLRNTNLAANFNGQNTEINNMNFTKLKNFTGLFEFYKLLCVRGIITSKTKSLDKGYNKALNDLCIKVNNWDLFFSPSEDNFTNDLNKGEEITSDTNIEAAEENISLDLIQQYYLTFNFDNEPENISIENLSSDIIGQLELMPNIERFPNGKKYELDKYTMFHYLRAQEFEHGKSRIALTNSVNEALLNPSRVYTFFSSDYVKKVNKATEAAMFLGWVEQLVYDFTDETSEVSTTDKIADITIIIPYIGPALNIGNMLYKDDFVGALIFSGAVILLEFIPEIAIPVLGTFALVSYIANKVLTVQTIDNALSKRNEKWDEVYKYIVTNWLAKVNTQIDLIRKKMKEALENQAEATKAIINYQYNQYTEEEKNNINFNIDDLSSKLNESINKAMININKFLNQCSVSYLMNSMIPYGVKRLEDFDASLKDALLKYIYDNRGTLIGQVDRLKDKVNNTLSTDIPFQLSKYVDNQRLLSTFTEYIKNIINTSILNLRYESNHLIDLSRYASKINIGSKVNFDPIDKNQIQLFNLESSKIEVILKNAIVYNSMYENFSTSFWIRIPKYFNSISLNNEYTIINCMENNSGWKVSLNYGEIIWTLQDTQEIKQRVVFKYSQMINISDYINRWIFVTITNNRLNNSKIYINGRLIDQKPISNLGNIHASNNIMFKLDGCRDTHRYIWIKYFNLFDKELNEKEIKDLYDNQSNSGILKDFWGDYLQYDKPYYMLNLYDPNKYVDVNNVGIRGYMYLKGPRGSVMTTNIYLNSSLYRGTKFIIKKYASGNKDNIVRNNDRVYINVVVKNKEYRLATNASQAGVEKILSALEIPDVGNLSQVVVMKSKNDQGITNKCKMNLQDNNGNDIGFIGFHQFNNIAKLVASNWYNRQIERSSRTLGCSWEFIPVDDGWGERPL

CCN(Cc1cnn(C)c1)Cc1nc(C(c2ccccc2)c2ccccc2)no1
inactive: [1] 0.3% | [2] -2.2% | [3] -3.7%

COc1cccc(CN2CCN(C(=O)c3ccc(-c4ccccc4)cc3)CC2)c1
inactive: [1] 3.8% | [2] -0.4% | [3] -3.1%

CC(=O)Oc1ccc(C(=O)O)cc1OC(C)=O
inactive: [1] -0.7% | [2] 0.4% | [3] 2.4%

CC12CCC(C(=O)Nc3ccccc3Br)(C/C1=N\O)C2(C)C (stereo not given)
inactive: [1] -3.6% | [2] -0.7% | [3] -6.5%

CNS(=O)(=O)c1ccc(C)cc1
inactive: [1] -3.1% | [2] -0.5% | [3] -3.3%

Cc1ccc(C(=O)N2CC3(C(C)C)CN(C(=O)c4ccc(C)cc4)CC(C(C)C)(C2)C3=O)cc1
inactive: [1] 5% | [2] -0.5% | [3] -2.5%

O=C(NCCCCCc1nc2ccccc2[nH]1)c1ccccc1Cl
inactive: [1] 1.4% | [2] 0.3% | [3] 3.6%

Cc1ccc(CN2CCN(Cc3cn[nH]c3C3CCCCC3)CC2CCO)cc1 (stereo not given)
inactive: [1] -1.3% | [2] -0.4% | [3] -2.1%

COc1ccc([C@H]2[C@H](C(=O)OC(C)(C)C)N3N=Cc4ccccc4C3C23C(=O)c2ccccc2C3=O)cc1OC (stereo not given in full)
inactive: [1] -0.2% | [2] 0.5% | [3] -5.5%

COc1ccccc1C1(CC(=O)N2CCCCC2)CCOC(C(C)C)C1 (stereo not given)
inactive: [1] 1.1% | [2] -0.2% | [3] -3.3%
